# Laboratory results: the supplement of paper PMC7411054
# Where a name gives a salt, the structure may show the parent alone.
# System: WPMY1-TUBA1B-RELA
# Assay: lowest phenotypically active concentration; higher = less potent
# Details: treatment time: 24 h
# Outline: (§1)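 Phenotypic activity depended on meeting both a deviation and a reproducibility criterion. The fifteen gene-edited A549, HepG2 and WPMY1 reporter lines were treated at 0.3, 1, 3 or 9 µM for 24 h, four wells each, then imaged live with features normalised to solvent control wells. Deviation required ≥3 of 4 wells past the 95th percentile of control Euclidean distances, and reproducibility a median replicate Pearson correlation above the 95th percentile of non-replicates.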
row,SMILES,lowest phenotypically active concentration [µM]
1,CCN1CCN(c2cc(-c3ccc(F)cc3)c3c(n2)CCCCCC3)CC1 [blonanserin],9
2,COc1cc2c(NC3CCN(C(C)C)CC3)nc(C3CCCCC3)nc2cc1OCCCN1CCCC1,1
3,COc1cc2ncn(-c3cc(OCc4ccccc4C(F)(F)F)c(C(N)=O)s3)c2cc1OC,≤ 0.3
4,CCCCC1C(=O)N(c2ccccc2)N(c2ccc(O)cc2)C1=O (centres undefined) [oxyphenbutazone],9

# System: A549-CANX-COX4
# Assay: phenotypically active (imaging signature differs from DMSO and reproducible) at any of 0.3-9 uM (binary (1 = active, 0 = inactive)); higher = active
# Details: treatment time: 24 h
# Outline: as §1
row,SMILES,phenotypically active
1,OCc1ccccc1O[C@@H]1O[C@H](CO)[C@@H](O)[C@H](O)[C@H]1O [Salicin],0 (inactive)
2,O=C(c1ccc(C(=O)N2CCC(N3CCCC3)CC2)c(Nc2ccccc2)c1)N1CCC(N2CCCC2)CC1,0 (inactive)
3,O=c1[nH]cc(F)c(=O)[nH]1 [5-Fluorouracil],1 (active)
4,CC[C@H](C)[C@H](NC(=O)OCc1ccccc1)C(=O)N[C@@H](CCC(=O)OC(C)(C)C)C(=O)N[C@@H](C)C(=O)N[C@H](C=O)CC(C)C,1 (active)
5,CN1CCN(C2=Nc3cc(Cl)ccc3Nc3ccccc32)CC1 [clozapine],0 (inactive)
6,Cc1cc(C(C)(C)C)c(O)c(C)c1CC1=NCCN1 [oxymetazoline],0 (inactive)
7,CC1(C)NC(=O)N(c2ccc([N+](=O)[O-])c(C(F)(F)F)c2)C1=O [nilutamide],0 (inactive)
8,CCN1CCN(C(c2cccnc2)c2cc(Cl)c3cccnc3c2O)CC1 (centres undefined),1 (active)
9,CCOc1cc(N2CCC(O)CC2)ccc1Nc1ncc2c(n1)N(C)c1ccccc1C(=O)N2C,1 (active)
10,Cc1c2oc3c(C)ccc(C(=O)NC4C(=O)NC(C(C)C)C(=O)N5CCCC5C(=O)N(C)CC(=O)N(C)C(C(C)C)C(=O)OC4C)c3nc-2c(C(=O)NC2C(=O)NC(C(C)C)C(=O)N3CCCC3C(=O)N(C)CC(=O)N(C)C(C(C)C)C(=O)OC2C)c(N)c1=O (centres undefined) [Actinomycin D],1 (active)
11,Nc1nc2ccc(OC(F)(F)F)cc2s1 [riluzole],0 (inactive)
12,NCCNS(=O)(=O)c1cccc2cnccc12 [H-9 dihydrochloride],0 (inactive)
13,N#Cc1c(NC(=O)c2cccc3ccccc23)sc2c1CCCC2,1 (active)
14,COc1ccc2c(Oc3ccc(NC(=O)c4c(C)n(CC(C)(C)O)n(-c5ccccc5)c4=O)nc3)ccnc2c1,0 (inactive)
15,C[C@@H](c1ncncc1F)[C@](O)(Cn1cncn1)c1ccc(F)cc1F [voriconazole],0 (inactive)
16,CN1C/C(=C/c2ccc(B(O)O)cc2)C(=O)/C(=C/c2ccc(B(O)O)cc2)C1,1 (active)
17,Nc1ccn([C@@H]2O[C@H](CO)[C@@H](O)C2(F)F)c(=O)n1 [gemcitabine],1 (active)
18,Oc1ccc(Nc2nc(-c3ccc(Cl)cc3)cs2)cc1,1 (active)
19,C/C(=C/C(=O)Nc1ccccc1C(=O)O)c1ccc2ccccc2c1,0 (inactive)
20,NCCC(O)(P(=O)(O)O)P(=O)(O)O [pamidronate],0 (inactive)

row,SMILES,phenotypically active
1,CCN1CCN(c2ccc(Nc3cc(N(C)C(=O)Nc4c(Cl)c(OC)cc(OC)c4Cl)ncn3)cc2)CC1,0 (inactive)
2,Cc1nc(NC(=O)N2CCC[C@H]2C(N)=O)sc1-c1ccnc(C(C)(C)C(F)(F)F)c1 [alpelisib],1 (active)
3,CCN(CC)CCCC(C)Nc1ccnc2cc(Cl)ccc12 (centres undefined) [chloroquine],0 (inactive)
4,C[C@H]1O[C@H](O[C@H]2[C@H](O)[C@@H](O)[C@@H](O[C@H]3[C@H](O)[C@@H](O)[C@H](O)O[C@@H]3CO)O[C@@H]2CO)[C@H](O)[C@@H](O)[C@@H]1N[C@H]1C=C(CO)[C@@H](O)[C@H](O)[C@H]1O [Acarbose],0 (inactive)
5,C/C(=C/c1ccc(C(=O)O)cc1)c1ccc2c(c1)C(C)(C)CCC2(C)C,0 (inactive)
6,Cc1ccc(S(=O)(=O)/C=C/C#N)cc1,0 (inactive)
7,O=c1cc(-c2cccc3c2Sc2ccccc2S3)oc(N2CCOCC2)c1,0 (inactive)
8,CCCc1nc2c(C)cc(-c3nc4ccccc4n3C)cc2n1Cc1ccc(-c2ccccc2C(=O)O)cc1 [telmisartan],0 (inactive)
9,CC(C)CCN1c2nc(Nc3cc(F)c(O)c(F)c3)ncc2N(C)C(=O)C1C (centres undefined),0 (inactive)
10,COc1cc2nccc(Oc3ccc(NC(=O)NC4CC4)c(Cl)c3)c2cc1C(N)=O [lenvatinib],0 (inactive)
11,Nc1cc(C(F)(F)F)c(-c2cc(N3CCOCC3)nc(N3CCOCC3)n2)cn1 [buparlisib],1 (active)
12,Nc1ccn([C@@H]2O[C@H](CO)[C@@H](O)[C@H]2O)c(=O)n1 [Cytidine],0 (inactive)
13,OC(CCN1CCCCC1)(c1ccccc1)C1CCCCC1 (centres undefined) [trihexyphenidyl],0 (inactive)
14,COc1cc([C@@H]2c3cc4c(cc3[C@@H](O[C@@H]3O[C@@H]5CO[C@@H](C)O[C@H]5[C@H](O)[C@H]3O)[C@H]3COC(=O)[C@H]23)OCO4)cc(OC)c1O [etoposide],1 (active)
15,CCN1CCN(c2cc(-c3ccc(F)cc3)c3c(n2)CCCCCC3)CC1 [blonanserin],0 (inactive)
16,COc1cc2c(NC3CCN(C(C)C)CC3)nc(C3CCCCC3)nc2cc1OCCCN1CCCC1,1 (active)
17,COc1cc2ncn(-c3cc(OCc4ccccc4C(F)(F)F)c(C(N)=O)s3)c2cc1OC,1 (active)
18,CCCCC1C(=O)N(c2ccccc2)N(c2ccc(O)cc2)C1=O (centres undefined) [oxyphenbutazone],0 (inactive)
19,Cc1ccccc1N1C(=O)c2cc(S(N)(=O)=O)c(Cl)cc2NC1C (centres undefined) [metolazone],0 (inactive)
20,Cc1nc(NC(=O)N2CCC[C@H]2C(N)=O)sc1-c1csc(C(C)(C)C)n1,0 (inactive)
